Where a name gives a salt, the structure may show the parent alone.
Tested on: Drosophila S2 cl14 SmoIP sensor cells
Assay: normalized SmoIP GFP fluorescence (untreated unstimulated = 0%, untreated Hh-stimulated = 100%); higher = more Smo activation sensor fluorescence
Details: stimulation: mock conditioned medium (-Hh); compound concentration: 2 uM; 24 h
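Also: flow cytometry read-out as median GFP intensity of gated cells, compounds added 30 min before Hh-conditioned or mock medium, mock-treated cells serving as unstimulated baseline.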

Structure (SMILES) | normalized SmoIP GFP fluorescence
CN(C)CC(c1ccc(O)cc1)C1(O)CCCCC1 (stereo not drawn) [desvenlafaxine] | -0.889%
CNC(=O)c1cc(COc2nnc(Nc3ccc(Cl)cc3)c3ccoc23)ccn1 [Telatinib-BAY-57-9352] | -14.3%
CC[C@H]1OC(=O)[C@H](C)[C@@H](O[C@H]2C[C@@](C)(OC)[C@@H](O)[C@H](C)O2)[C@H](C)[C@@H](O[C@@H]2O[C@H](C)C[C@H](N(C)C)[C@H]2O)[C@](C)(OC)C[C@@H](C)C(=O)[C@H](C)[C@@H](O)[C@]1(C)O [clarithromycin] | -6.97%
C=CCn1c(=O)c2cnc(Nc3ccc(N4CCN(C)CC4)cc3)nc2n1-c1cccc(C(C)(C)O)n1 | -13.9%
OCCOCCN1CCN(C2=Nc3ccccc3Sc3ccccc32)CC1 [Quetiapine-fumarate(Seroquel)] | -9.58%
CO[C@H]1/C=C\C=C(/C)C(=O)NC2=CC(=O)C(NCCN(C)C)=C(C[C@@H](C)C[C@H](OC)[C@H](O)[C@@H](C)/C=C(\C)[C@@H]1OC(N)=O)C2=O [17-DMAG,Hydrochloride-Salt] | 44.8%
CCOC(=O)c1ccc(N2NC(=O)C(=Cc3ccc([N+](=O)[O-])o3)C2=O)cc1 | 8.94%
O=C1[C@H](Cc2ccc(O)cc2)N2C(=O)CCN(C(=O)NCc3ccccc3)[C@H]2CN1Cc1cccc2ccccc12 | -2.82%
CO[C@@H](C(=O)N1Cc2[nH]nc(NC(=O)c3ccc(N4CCN(C)CC4)cc3)c2C1)c1ccccc1 | 12.4%
CCCCc1nc(Cl)c(CO)n1Cc1ccc(-c2ccccc2-c2nnn[nH]2)cc1 [losartan-potassium] | -1.56%
C=CC(=O)Nc1cccc(Nc2nc(Nc3ccc(Oc4ccnc(C(=O)NC)c4)cc3)ncc2F)c1 | -1.23%
CC(C)C[C@H](NC(=O)[C@H]1O[C@@H]1C(=O)O)C(=O)NCCCCN=C(N)N | -3.72%
NS(=O)(=O)C#Cc1ccccc1 [pifithrin-u] | -0.0369%
CCN(CC)CC#CCOC(=O)C(O)(c1ccccc1)C1CCCCC1 (stereo not drawn) [oxybutynin-chloride] | -1.12%
O=C(NC1CCOCC1)c1ccc(-c2cc(-c3c[nH]nc3-c3ccccn3)ccn2)cc1 | -1.38%
CN1CCc2nc(C(=O)N[C@@H]3C[C@@H](C(=O)N(C)C)CC[C@@H]3NC(=O)C(=O)Nc3ccc(Cl)cn3)sc2C1 [edoxaban] | -1.34%
O=c1oc2cc(O)ccc2s1 [tioxolone] | -1.83%
Cc1c(C(=O)NN2CCCCC2)nn(-c2ccc(Cl)cc2Cl)c1-c1ccc(Cl)cc1 | 2.46%
Fc1ccc([C@@H]2CCNC[C@H]2COc2ccc3c(c2)OCO3)cc1 [paroxetine-hcl] | 0.588%

Structure (SMILES) | normalized SmoIP GFP fluorescence
CN1CCN(CCCN2c3ccccc3Sc3ccc(C(F)(F)F)cc32)CC1 [trifluoperazine-dihydrochloride] | 4%
CCN1CCN(c2ccc(Nc3cc(N(C)C(=O)Nc4c(Cl)c(OC)cc(OC)c4Cl)ncn3)cc2)CC1 | -12.7%
NC(=O)[C@@H](CCC(F)(F)F)N(Cc1ccc(-c2ncon2)cc1F)S(=O)(=O)c1ccc(Cl)cc1 | 0.489%
c1ccc2c(CC3=NCCN3)cccc2c1 [Naphazoline-hydrochloride-Naphcon] | -11.6%
O=C(NCc1ccccc1)c1csc(Nc2ccncn2)n1 [Thiazovivin] | -11.6%
CCc1cccc(CC)c1NC(=O)N1Cc2[nH]nc(NC(=O)c3ccc(N4CCN(C)CC4)cc3)c2C1 | 3.18%
CC(C)c1cc(C(=O)N2Cc3ccc(CN4CCN(C)CC4)cc3C2)c(O)cc1O | 13.8%
Nc1cc(F)ccc1NC(=O)/C=C/c1cnn(C/C=C/c2ccccc2)c1 [rgfp966] | -0.775%
C[C@H](NC(=O)Cc1cc(F)cc(F)c1)C(=O)N[C@H](C(=O)OC(C)(C)C)c1ccccc1 | 4.93%
CC(=O)c1c(C)c2cnc(Nc3ccc(N4CCNCC4)cn3)nc2n(C2CCCC2)c1=O | 3.72%
O=C(NS(=O)(=O)c1ccc(Br)s1)c1ccc(Cl)cc1Cl [tasisulam] | -4.01%
CC(=O)Oc1ccccc1C(=O)O [aspirin-acetylsalicylic-acid] | -6.51%
Clc1ccc2nsnc2c1NC1=NCCN1 [Tizanidine-hydrochloride] | -5.76%
CC[C@H](Nc1ncnc2[nH]cnc12)c1nc2cccc(F)c2c(=O)n1-c1ccccc1 | -12.7%
Cn1cc(C2=C(c3ccc(Cl)cc3Cl)C(=O)NC2=O)c2ccccc21 | 16.5%
CCCc1cc(C)[nH]c(=O)c1CNC(=O)c1cc(-c2ccc(N3CCN(C(C)C)CC3)nc2)cc2c1cnn2C(C)C | 5.7%
Cc1ccc(C(=O)c2cc(O)c(O)c([N+](=O)[O-])c2)cc1 [tolcapone] | -2.48%
O=C(Nc1ccccc1)Nc1ccc(-c2ccc(C(=O)[C@@H]3CCC[C@H]3C(=O)O)cc2)cc1 | -11%
O=C(O)CCCCC(CCSCc1ccccc1)SCc1ccccc1 (stereo not drawn) | -1.63%
